This note sets out measurements from PubChem BioAssay AID1220 (Sanford-Burnham Center for Chemical Genomics, 2008).

Several values for one entry are separate records, joined by “and”; a condition that tells them apart may be missing. Equal entries are not always repeated. Out of some 190,000 compounds screened, about 1,300 (0.68%) were called active. No stated cut-off is given here; in the data, active means inhibition above about 50%; inactive means the rest. What follows is part of a selection rich in actives, with near analogues and random picks from the rest.

Sequence of Mannose-6-phosphate isomerase (Homo sapiens) (P34949 whole entry, looked up): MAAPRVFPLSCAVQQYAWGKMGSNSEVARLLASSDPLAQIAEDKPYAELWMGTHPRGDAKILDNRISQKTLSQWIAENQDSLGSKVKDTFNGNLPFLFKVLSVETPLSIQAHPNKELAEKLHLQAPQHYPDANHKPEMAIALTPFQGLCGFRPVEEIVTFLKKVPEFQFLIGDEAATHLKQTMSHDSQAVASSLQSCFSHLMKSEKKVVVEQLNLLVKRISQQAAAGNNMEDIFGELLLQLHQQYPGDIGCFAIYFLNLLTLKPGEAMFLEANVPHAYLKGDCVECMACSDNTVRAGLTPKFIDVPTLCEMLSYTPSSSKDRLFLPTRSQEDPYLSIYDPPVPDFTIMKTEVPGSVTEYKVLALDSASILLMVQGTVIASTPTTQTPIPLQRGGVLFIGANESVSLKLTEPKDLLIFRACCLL

The assay concerns the target Mannose-6-phosphate isomerase (Homo sapiens) (UniProt P34949). As to the kind of experiment: human PMI inhibitors, high substrate, primary screen, biochemical, fluorescence intensity, high mannose 6-phosphate (AID 1220). Particulars: recombinant PMI enzyme, coupled fluorescence intensity; at 20 µM; active compounds read high.
On to `COc1cc(N2CCCC2)c(OC)cc1/C=C(/C#N)c1ccc(Br)cc1`, for which the inhibition (as a rule, the drop in the measured response relative to a control, in per cent) was 13.6% (inactive).

For `O=C(O)C1C2CCC(O2)C1C(=O)Nc1cccc(F)c1` (stereo unspecified), the inhibition is -3.7% (inactive).

Take `Cc1cc(N)c2ccccc2n1`: the inhibition is 5.5% (inactive). With `CCc1nnc(NC(=O)CN2C(=O)c3ccccc3C2=O)s1` the figure was -2.7% (inactive); with `Oc1ccc2ccccc2c1CNn1cnnc1`, 3.1% (inactive). In the case of `Cc1onc(-c2c(F)cccc2Cl)c1C(=O)NCCO`, the inhibition was -4% (inactive). The same measure for `COC(=O)CCc1c(C)c(C(=O)c2ccc(F)cc2)c2ccccn12`: 6.2% (inactive); for `O=C(Oc1cccc2cccnc12)c1ccc2c(c1)OCCO2`: 29.5% (inactive).

Consider `O=C1C2C3C=CC(CC3)C2C(=O)N1/N=C/c1ccccc1O` (stereo unspecified), for which the inhibition was -0.9% (inactive). As to `CCN(CC)c1ccc2ccc(=O)oc2c1`, the inhibition is 3.8% (inactive). The same measure for `Cc1cc(O)cc(O)c1C(=O)Cc1ccccc1`: -2.6% (inactive); for `CCCN1C(=O)/C(=C/C=C2\N(CC)c3ccccc3C2(C)C)SC1=S`: 10.7% (inactive). With `COC(=O)c1ccc(CSCC(=O)Nc2ccccc2)cc1`, the inhibition was 6.4% (inactive). As for `CCCCn1c(NC(=O)c2ccccc2)c(C#N)c2nc3ccccc3nc21`, the inhibition is 54.7% (active). With `O=C(Cc1ccccc1[N+](=O)[O-])Nc1ccc2c(c1)OCO2` the figure was 0% (inactive); with `O=C(NCCN1CCN(c2ccccc2)CC1)C1(S(=O)(=O)c2ccc(Cl)cc2)CC1`, 18% (inactive). The same measure for `CCCCn1c(NC(=O)c2ccccc2)nc2ccccc21`: -3.6% (inactive); for `COC(=O)c1ccc(NC(=O)C(=O)c2cccn2C)cc1`: 52.2% (active); for `CC(C)C(=O)NC(Nc1cccc2cccnc12)C(Cl)(Cl)Cl` (stereo unspecified): 41.4% (inactive). On to `Cc1ccc(Nc2cc(C)nc3c(C)ccc([N+](=O)[O-])c23)cc1`, for which the inhibition is 10.2% (inactive). The same measure for `N#C/C(=C\c1ccc(-c2ccccc2[N+](=O)[O-])o1)C(=O)N1CCOCC1`: 45.8% (inactive).

`COc1ccc(N)c2c1OCCC2=O`: the inhibition is 59.8% (active). For `CCOC(=O)c1c(C)n(C)c2ccc(O)c(CN3CCN(C)CC3)c12`, the inhibition is 54.1% (active). For `CCCc1[nH]n(-c2nc3ccccc3s2)c(=O)c1C=NCC(C)C`, the inhibition was 0.7% (inactive).

With `CCOC(=O)c1ccc(NCc2nc3ccccc3[nH]2)cc1`, the inhibition is -1.4% (inactive). The same measure for `Cc1ccccc1-n1c(SC/C(O)=C(\C#N)c2nc3ccccc3[nH]2)nnc1-c1ccncc1`: 20.6% (inactive); for `COc1ccccc1NC(=O)Nc1cc(NC(=O)Nc2ccccc2OC)c(C)nc1C`: -9.6% (inactive).

As to `COc1ccc(OC)c(C2CC(=O)N3CN(c4ccccc4)CSC3=C2C#N)c1` (stereo unspecified), the inhibition was -38.7% (inactive).

Consider `O=C(O/N=C\c1ccc(N2CCOCC2)c([N+](=O)[O-])c1)c1ccc(F)cc1`, for which the inhibition is 8% (inactive). Consider `COC(=O)c1nc2ccc(N3CCOCC3)cc2c(C)c1C(=O)OC`, for which the inhibition is 64.4% (active).

As for `COc1cc(CN2CCC(C(=O)NC3CCCC3)CC2)cc(OC)c1O`, the inhibition is 63.9% (active). With `COc1cc(/C=C(\C#N)c2nc3ccccc3[nH]2)cc(Br)c1OCc1ccccc1` the figure was -16.7% (inactive).

`CN1CCN(Cc2c(O)ccc3c(-c4ccccc4)cc(=O)oc23)CC1`: the inhibition is 1.7% (inactive). The same measure for `O=C1N/C(=C\c2ccccc2)C(O)=C1C=NCc1ccccc1`: -1.9% (inactive); for `Cc1ccc(S(=O)(=O)Nc2ccc3c(c2)nc(CN2CCCC2)n3C)cc1`: -2.1% (inactive); for `CCC(=O)Nc1ccc(Cl)c(NC(=O)c2ccc(Br)o2)c1`: 1.8% (inactive). The same measure for `O=C1CCC(C(=O)OC(C(=O)c2c[nH]c3ccccc23)c2ccccc2)=NN1` (stereo unspecified): -1.8% (inactive); for `N#Cc1nc(-c2ccc(Cl)cc2)oc1N1CCCCC1`: -8.5% (inactive).

Take `COc1ccc(CNc2ccc(C)c(C)c2)cc1`: the inhibition is 9.2% (inactive).

`O=C(CNc1ccc(Br)cc1)NNC1=NCCC1`: the inhibition was -3.4% (inactive). With `CCc1ccc(C=NC23CN4CN(CN(C4)C2)C3)s1` the figure was 2% (inactive); with `COC(=O)c1ccccc1NC(=O)CSc1nc(-c2ccco2)cc(C(F)(F)F)n1`, 12.4% (inactive); with `CCCN1CCC(NC(=S)Nc2ccc(OC)c(OC)c2)CC1`, -3% (inactive).

Consider `Oc1ccc(-c2cn3c(n2)SCC3)cc1O`, for which the inhibition is 53.1% (active).

As for `Cc1cc(C)nc(SCc2ccc(C(=O)N/N=C/c3cccc(O)c3O)cc2)n1`, the inhibition was 55% (active). With `C[C@]12CC[C@@H]3c4ccc(O)cc4CC[C@H]3[C@@H]1CC[C@@H]2O` the figure was -6.7% (inactive).

Take `COc1ccccc1CN1CCNC(=O)C1CC(=O)NCc1csc(C)n1` (stereo unspecified): the inhibition was 9.7% (inactive). The same measure for `CN1CCN(c2ccccc2NC(=O)c2sc3ccccc3c2Cl)CC1`: 62.3% (active); for `COc1ccc(S(=O)(=O)N2CCSC2c2ccc(OC)c(OC)c2)cc1` (stereo unspecified): -17.1% (inactive); for `Cc1ccc2cc(C=O)c(N(C)C)nc2c1`: 8.2% (inactive). `Nc1cnccc1C(=O)O`: the inhibition was 63.7% (active). For the compound `COc1cc2nc(CN3CCC(Cc4ccccc4)CC3)[nH]c(=O)c2cc1OC`, the inhibition is -12.9% (inactive). The same measure for `CC1CN(C2=Nc3cccc4cccc2c34)CC(C)O1` (stereo unspecified): 59.2% (active).

For `CCOc1cc(C2C(C#N)=C(N)Oc3n[nH]c(-c4ccncc4)c32)cc([N+](=O)[O-])c1O` (stereo unspecified), the inhibition was 24.5% (inactive). With `COc1ccc2[nH]c(=O)c(CNc3ccccc3)cc2c1` the figure was 44.2% (inactive); with `CC(C)CCNC(=O)C(CC(C)C)N(Cc1ccc2c(c1)OCO2)C(=O)c1snc(C(N)=O)c1N` (stereo unspecified), 51% (active); with `Cc1nn2c(=O)c(NC(=O)c3ccc(Cl)cc3)cnc2s1`, 0.6% (inactive). Take `O=C(N/C(=C\c1ccco1)C(=O)N1CCCC1)c1cccs1`: the inhibition is 8.5% (inactive). The same measure for `COCCCNC(=O)Cn1cnc2sc(C)c(S(=O)(=O)N3CCN(c4ncccn4)CC3)c2c1=O`: 9.4% (inactive). With `Cc1ccc(S(=O)(=O)CC2CSc3nc4ccccc4n32)cc1` (stereo unspecified) the figure was 9.4% (inactive); with `CCOC(=O)C(C#N)C(Cc1ccccc1)c1ccco1` (stereo unspecified), 5.7% (inactive). The same measure for `CC1=C(C)/C(=N\OC(=O)/C=C/c2ccccc2)C=CC1=O`: 35.2% (inactive). For the compound `Nn1c(SCc2ccccc2)nc2c(cnn2-c2ccccc2)c1=O`, the inhibition is 4.9% (inactive). With `CCCn1c(=N)c(C(=O)NCC2CCCO2)cc2c(=O)n3cccc(C)c3nc21` (stereo unspecified) the figure was 13.9% (inactive); with `O=C(O)C1CCCN1c1ncccc1[N+](=O)[O-]` (stereo unspecified), 50.8% (active); with `CCN(CC)c1ccc(/C=N/N2CCN(Cc3ccc(C)cc3)CC2)c(O)c1`, 30.3% (inactive).

As to `Cc1cc(Cl)ccc1N=c1ssnc1Cl`, the inhibition is 13.6% (inactive). For the compound `CCC(Sc1nc(C)cc(C)n1)C(=O)Nc1cc(C)on1` (stereo unspecified), the inhibition was -8.4% (inactive). As for `CCCC(CCC(=O)Nc1cc([N+](=O)[O-])ccc1O)C(=O)O` (stereo unspecified), the inhibition was 11% (inactive). With `O=C(NC(=S)Nc1cccc2cccnc12)c1ccccc1` the figure was 10% (inactive). The same measure for `CNC(=O)/C(C#N)=C/c1ccc(-c2ccc(OC)cc2[N+](=O)[O-])o1`: 29.2% (inactive); for `O=C(NC1CCCCC1)c1ccc(NS(=O)(=O)c2cccc3cccnc23)cc1`: -3.4% (inactive).

`Nc1ccc2cn[nH]c2c1`: the inhibition is 53.1% (active). As to `CCc1ccc(Nc2nnc(SCC(=O)Nc3sccc3C(N)=O)s2)cc1`, the inhibition is 11.1% (inactive). The same measure for `CCC(=O)c1ccc(N2CCN(C(=O)c3cccc(F)c3)CC2)c(F)c1`: 7.7% (inactive); for `CC(C)(C)CNc1cc(N2CCCC2)ccc1[N+](=O)[O-]`: 11.3% (inactive); for `CC(CC(=O)O)Nc1ccccc1O` (stereo unspecified): 49.3% (inactive). The same measure for `CC(C)=CCCC1=CCC(/C=N/NC(N)=O)C(C)C1` (stereo unspecified): -36.5% (inactive); for `CCn1c(COc2ccccc2)nnc1SCC(=O)Nc1cc(C)ccc1OC`: 8.3% (inactive); for `COc1ccccc1-c1nc2cc3ccccc3cc2nc1-c1ccccc1`: 50.6% (active).

In the case of `O=C(CCNc1cc(Cl)cc(Cl)c1)c1cccs1`, the inhibition was 7.8% (inactive). The same measure for `Cc1ccc(N)c2c1OCCC2=O`: 57.7% (active).

`CCN(CC)c1ccc(O)c(C=Nc2ccc(C)c(C)c2)c1`: the inhibition was 57% (active). Consider `CCN(CC)c1ccc(/C=N/Nc2ccc(C)cc2)c(O)c1`, for which the inhibition is -70.5% (inactive).

Take `c1cnc2c(c1)ccc1cccnc12`: the inhibition is -13% (inactive) and -7.3% (inactive). On to `Cc1cc(C)nc(NS(=O)(=O)c2ccc(NC(=O)C3COc4ccccc4O3)cc2)n1` (stereo unspecified), for which the inhibition is 54.1% (active).

With `Cc1c(N=c2scc(-c3ccccc3)n2C)c(=O)n(-c2ccccc2)n1C`, the inhibition is -10.5% (inactive). With `CCOC(=O)c1c(C)oc2c1c(C=NCc1ccccn1)c(O)c1ccccc12` the figure was 32.6% (inactive). With `COc1ccccc1NC(=O)Nc1nc(C(C)(C)C)cs1`, the inhibition is 56.3% (active). With `C=CCOC(=O)C1=C[C@@H](c2ccc3c(c2)OCO3)C[C@@H](OCc2ccc(CO)cc2)O1` the figure was 20% (inactive); with `C=CCn1c(N)c(C(=O)Nc2ccc(C)c(C)c2)c2nc3ccccc3nc21`, 41.2% (inactive); with `CCC(=O)N(C)/C=C1\Sc2ccccc2C1=O`, 5.7% (inactive). With `CCCCOc1ccc(Nc2nc(C)cc(C)c2C#N)cc1` the figure was 6.1% (inactive); with `COC(=O)C1Sc2[nH]c(=O)sc2C2c3ccccc3OC(=O)C12` (stereo unspecified), 29.7% (inactive). The same measure for `O=S(=O)(Nc1ccccc1O)c1cccc2cccnc12`: 11.7% (inactive); for `Cc1cccc(N2CCN(C(=S)Nc3ccc4nc(N5CCN(C)CC5)cc(C)c4c3)CC2)c1C`: 16.2% (inactive); for `N#CC(C#N)=C1c2cc(S(N)(=O)=O)ccc2-c2ccc(S(N)(=O)=O)cc21`: 57.5% (active).

Turning to `CC(C)Cn1ccc(=O)n(CC(C)C)c1=O`, the inhibition is 12% (inactive).

Consider `CCN(CC)c1ccc(N=Cc2ccc(N(CC)CC)cc2O)cc1`, for which the inhibition is 19.5% (inactive). The same measure for `Cc1cc(S(=O)(=O)NCC(C)C)ccc1OCC(=O)NCC1CCCO1` (stereo unspecified): 15.5% (inactive). Turning to `COc1cc(C(=O)NCCSc2ccc(Br)cc2)cc(OC)c1OC`, the inhibition was 5.3% (inactive).
